This passage reports composite z-score and z-score results from PubChem BioAssay.

Each structure is given as a SMILES string. Calls of active or inactive are those of the source. Unless noted, no rule for the calls is given here.

Experiment [1] is described as follows: compounds binding Alexa647 anti-His antibody – biochemical, small-molecule microarray, 635 nm fluorescence, artefact control for SMM control protein annotation, primary screen (AID 1128).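 Also: score merges feature fluorescence with signal-to-noise for each printed compound spot.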 The following applies: higher = more signal.
The subject of experiment [2] is Human papillomavirus type 1a E7 protein (residues 1-88). The experiment can be described thus: HPV1a E7 small-molecule binders, primary screen, biochemical, small-molecule microarray, residues 1-88, 635 nm (AID 1129). To be noted: small-molecule microarray binding, fluorescence 635 nm; higher = more signal.
For experiment [3], the target named is Focal adhesion kinase 1 (Homo sapiens) (UniProt Q05397). The experiment can be described thus: PTK2 protein binding on printed compound slides – biochemical, small-molecule microarray, 635/667 nm fluorescence, BSA, DTT, primary screen (AID 1130).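 Also: composite of spot emission at 667 nm and signal to noise over triplicate slides.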 To be noted: 635 nm fluorescence, higher = more signal.
Sequence of Focal adhesion kinase 1 (Homo sapiens) (Q05397 whole entry, looked up): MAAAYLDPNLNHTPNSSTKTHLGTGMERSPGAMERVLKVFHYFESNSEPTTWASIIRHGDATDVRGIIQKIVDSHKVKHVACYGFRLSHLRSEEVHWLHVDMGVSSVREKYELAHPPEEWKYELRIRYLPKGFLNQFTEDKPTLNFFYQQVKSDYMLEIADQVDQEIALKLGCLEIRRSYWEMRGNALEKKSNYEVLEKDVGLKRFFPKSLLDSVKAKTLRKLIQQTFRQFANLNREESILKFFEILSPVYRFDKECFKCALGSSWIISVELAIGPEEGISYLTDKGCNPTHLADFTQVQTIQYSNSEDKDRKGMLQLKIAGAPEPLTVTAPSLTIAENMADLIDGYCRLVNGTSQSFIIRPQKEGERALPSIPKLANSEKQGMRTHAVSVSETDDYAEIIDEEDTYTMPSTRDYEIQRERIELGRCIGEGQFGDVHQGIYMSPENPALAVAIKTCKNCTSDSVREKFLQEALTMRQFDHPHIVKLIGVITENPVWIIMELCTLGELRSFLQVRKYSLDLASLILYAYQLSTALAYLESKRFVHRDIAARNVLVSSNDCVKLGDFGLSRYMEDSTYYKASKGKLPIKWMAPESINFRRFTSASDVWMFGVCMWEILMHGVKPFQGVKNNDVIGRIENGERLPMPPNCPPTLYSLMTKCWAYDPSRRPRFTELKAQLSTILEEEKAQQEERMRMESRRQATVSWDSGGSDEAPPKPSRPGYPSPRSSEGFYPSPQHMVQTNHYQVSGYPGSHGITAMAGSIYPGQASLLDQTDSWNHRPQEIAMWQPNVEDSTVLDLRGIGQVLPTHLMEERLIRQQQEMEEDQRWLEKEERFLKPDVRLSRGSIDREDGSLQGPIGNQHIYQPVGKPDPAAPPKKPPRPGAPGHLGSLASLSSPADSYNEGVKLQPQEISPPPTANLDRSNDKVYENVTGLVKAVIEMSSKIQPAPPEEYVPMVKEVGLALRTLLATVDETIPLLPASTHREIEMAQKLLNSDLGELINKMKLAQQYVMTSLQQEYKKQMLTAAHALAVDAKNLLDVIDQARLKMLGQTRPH
Experiment [4] has as its system Fibrinogen (Alexa647-labelled). The experiment can be described thus: Alexa647-fibrinogen binding to printed small molecules – biochemical, small-molecule microarray, 635/667 nm fluorescence, artefact control for SMM control-protein annotation, profiling panel (AID 1131).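 Also: z-score merges 667 nm fluorescence with per-spot signal-to-noise over triplicate slides.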 The following applies: fibrinogen-A647 binding fluorescence, higher = more signal.
For experiment [5], the target named is Follistatin (Homo sapiens) (UniProt P19883). As to the kind of experiment: FST protein binding to printed compounds – biochemical, small-molecule microarray, 635/667 nm fluorescence, primary screen (AID 1132). To be noted: 635 nm fluorescence, higher = more signal.
Sequence of Follistatin (Homo sapiens) (P19883 whole entry, looked up): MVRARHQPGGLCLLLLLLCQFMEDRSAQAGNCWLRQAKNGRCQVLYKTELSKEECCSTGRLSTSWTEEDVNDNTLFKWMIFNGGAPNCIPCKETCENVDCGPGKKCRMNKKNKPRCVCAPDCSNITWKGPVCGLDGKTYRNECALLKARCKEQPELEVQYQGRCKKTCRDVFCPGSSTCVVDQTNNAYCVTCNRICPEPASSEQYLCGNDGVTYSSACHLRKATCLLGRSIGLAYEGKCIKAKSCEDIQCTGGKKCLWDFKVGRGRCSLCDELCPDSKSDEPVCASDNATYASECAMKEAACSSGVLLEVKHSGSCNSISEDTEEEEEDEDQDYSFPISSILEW
In experiment [6] the target is Fibroblast growth factor 2 (Homo sapiens) (UniProt P09038). The experiment can be described thus: basic fibroblast growth factor binding to printed compounds – biochemical, small-molecule microarray, 635/667 nm fluorescence, primary screen (AID 1133). To be noted: FGF2, fluorescence 635/667, higher = more signal.
Sequence of Fibroblast growth factor 2 (Homo sapiens) (P09038 whole entry, looked up): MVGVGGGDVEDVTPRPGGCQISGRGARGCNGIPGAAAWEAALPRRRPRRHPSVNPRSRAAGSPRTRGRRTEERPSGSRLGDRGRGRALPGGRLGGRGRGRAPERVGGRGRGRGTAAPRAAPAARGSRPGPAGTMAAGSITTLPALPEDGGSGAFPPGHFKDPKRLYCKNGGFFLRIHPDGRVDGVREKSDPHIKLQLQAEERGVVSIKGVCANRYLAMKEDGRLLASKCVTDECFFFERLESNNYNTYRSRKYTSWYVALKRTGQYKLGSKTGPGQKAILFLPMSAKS
Experiment [7] in a line: JC-1 mitochondrial potential readout, lung cancer cells – cell-based, A549, JC-1 fluorescence, basal, 24 h, 100 nL, profiling panel (AID 1138).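 Also: A549 lung adenocarcinoma cells under basal conditions with no added stimulus; test concentration not given here.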 To be noted: higher = more signal.
In another experiment the test system is Lefty1. As to the kind of experiment: Lefty1 protein binding to printed compounds – biochemical, small-molecule microarray, 635/667 nm fluorescence, primary screen (AID 1139). To be noted: fluorescence 635/667, higher = more signal.
Experiment [8] has as its system wheat germ agglutinin (Triticum aestivum), Alexa647-labelled. As to the kind of experiment: Alexa647-WGA lectin binding to printed small molecules – biochemical, small-molecule microarray, 635/667 nm fluorescence, artefact control for SMM control-protein annotation, profiling panel (AID 1140).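 Also: score merges 667 nm feature emission with signal to noise over triplicate slides.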 To be noted: WGA-A647 binding, 635 nm fluorescence, higher = more signal.

Experiment [9] addresses Luciferin 4-monooxygenase (Photinus pyralis) (UniProt P08659). As to the kind of experiment: inhibition of purified Photinus pyralis luciferase – biochemical, luminescence, purified enzyme, 2006 set, primary screen (AID 1141).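 Also: cell-free assay with purified firefly luciferase at 100 ng per well in PBS; test concentration not given here.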 To be noted: purified firefly luciferase, SteadyGlo luminescence, 30 min; higher = more signal, called active from +8 up or from −8 down.
The test system of experiment [10] is Wnt5a (protein binding on small-molecule microarray). As to the kind of experiment: small molecules binding Wnt5a protein – biophysical, small-molecule microarray, 635/667 nm fluorescence, primary screen (AID 1142).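 Also: fluorescence read at 667 nm with signal to noise per printed feature.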 The following applies: 635 nm fluorescence, higher = more signal.
Experiment [11] in a line: ATP-based viability of Huh7 replicon cells – cell-based, CellTiter-Glo luminescence, basal, 48 h, cytotoxicity control for HCV replication inhibitor project, primary screen (AID 1143).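 Also: Huh7 hepatoma cells carrying a hepatitis C replication reporter with no stimulus; test concentration not given here.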 The following applies: higher = more signal, called active from +8 up or from −8 down.
A short description of experiment [12]: Pseudomonas biofilm growth suppression – PAO1 strain, BacTiter-Glo luminescence, LB-PBS, primary screen (AID 1144). To be noted: P. aeruginosa PAO1 biofilm, 12 h, higher = more signal.
Experiment [13] can be described thus: basal CRE-LacZ reporter activity in PC12 – cell-based, unstimulated, primary screen (AID 1145). To be noted: no forskolin, luminescence, 4.5 h, higher = more signal, called active from +8 up or from −8 down.
The nature of experiment [14]: forskolin-driven CRE-LacZ activity in PC12 – cell-based, CRE-LacZ reporter, forskolin-stimulated, primary screen (AID 1146).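 Also: PC12 cells with 6xCRE LacZ reporter stimulated by forskolin 10 µM; beta-galactosidase reporter signal reflecting CREB driven transcription.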 To be noted: luminescence, 4.5 h, higher = more signal, called active from +8 up or from −8 down.
For experiment [15], the target named is Streptavidin (Streptomyces avidinii) (UniProt P22629). The experiment can be described thus: compounds binding control protein streptavidin – biophysical, small-molecule microarray, 635/667 nm fluorescence, artefact control for SMM compound annotation, primary screen (AID 1147).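 Also: signal reflects streptavidin binding to arrayed compounds as a control protein.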 To be noted: higher = more signal.
Sequence of Streptavidin (Streptomyces avidinii) (P22629 whole entry, looked up): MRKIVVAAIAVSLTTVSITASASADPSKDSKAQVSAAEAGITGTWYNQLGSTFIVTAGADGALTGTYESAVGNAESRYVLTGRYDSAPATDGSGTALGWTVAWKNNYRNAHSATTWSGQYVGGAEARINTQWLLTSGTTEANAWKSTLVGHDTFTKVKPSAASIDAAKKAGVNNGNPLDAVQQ
The nature of experiment [16]: probe aInhba binding on compound microarray – biochemical, small-molecule microarray, 635/667 nm fluorescence, primary screen (AID 1148).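 Also: score merges 667nm spot fluorescence with signal-to-noise for antibody binding to printed compounds.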 To be noted: higher = more signal.
The target of experiment [17] is Torsin-1A (Homo sapiens) (UniProt O14656). As to the kind of experiment: TOR1A wild-type binding on microarray – cell lysate, small-molecule microarray, lysate, 635/667 nm, primary screen (AID 1149). The following applies: COS7 hTOR1A-WT lysate, 635 nm fluorescence, higher = more signal.
Sequence of Torsin-1A (Homo sapiens) (O14656 whole entry, looked up): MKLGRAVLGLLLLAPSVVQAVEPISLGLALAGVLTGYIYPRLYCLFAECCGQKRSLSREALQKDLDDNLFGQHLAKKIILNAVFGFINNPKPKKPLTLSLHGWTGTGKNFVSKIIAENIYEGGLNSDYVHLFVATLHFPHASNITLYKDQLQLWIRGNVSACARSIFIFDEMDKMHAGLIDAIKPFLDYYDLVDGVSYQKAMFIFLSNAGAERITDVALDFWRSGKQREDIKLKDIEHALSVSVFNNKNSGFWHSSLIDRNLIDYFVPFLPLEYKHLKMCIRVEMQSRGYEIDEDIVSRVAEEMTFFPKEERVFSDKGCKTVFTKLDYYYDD
The target is the same in experiment [18]. As to the kind of experiment: torsin A mutant lysate binding on microarrays – cell lysate, small-molecule microarray, COS7 lysate, 635/667 nm fluorescence, primary screen (AID 1150).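 Also: score pools 667 nm emission and signal to noise measuring lysate protein binding.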 The following applies: COS7 hTOR1A mutant lysate, 635 nm fluorescence, higher = more signal.
The test system of experiment [19] is Sonic hedgehog protein (Shh). The experiment can be described thus: Sonic hedgehog microarray binding compounds – biochemical, small-molecule microarray, 635/667 nm fluorescence, primary screen (AID 1151).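 Also: Shh protein binding to compounds spotted on small-molecule microarray slides; score combines spot fluorescence intensity with signal-to-noise across triplicate slides.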 The following applies: 635 nm fluorescence, higher = more signal.

Sequence of Luciferin 4-monooxygenase (Photinus pyralis) (P08659 whole entry, looked up): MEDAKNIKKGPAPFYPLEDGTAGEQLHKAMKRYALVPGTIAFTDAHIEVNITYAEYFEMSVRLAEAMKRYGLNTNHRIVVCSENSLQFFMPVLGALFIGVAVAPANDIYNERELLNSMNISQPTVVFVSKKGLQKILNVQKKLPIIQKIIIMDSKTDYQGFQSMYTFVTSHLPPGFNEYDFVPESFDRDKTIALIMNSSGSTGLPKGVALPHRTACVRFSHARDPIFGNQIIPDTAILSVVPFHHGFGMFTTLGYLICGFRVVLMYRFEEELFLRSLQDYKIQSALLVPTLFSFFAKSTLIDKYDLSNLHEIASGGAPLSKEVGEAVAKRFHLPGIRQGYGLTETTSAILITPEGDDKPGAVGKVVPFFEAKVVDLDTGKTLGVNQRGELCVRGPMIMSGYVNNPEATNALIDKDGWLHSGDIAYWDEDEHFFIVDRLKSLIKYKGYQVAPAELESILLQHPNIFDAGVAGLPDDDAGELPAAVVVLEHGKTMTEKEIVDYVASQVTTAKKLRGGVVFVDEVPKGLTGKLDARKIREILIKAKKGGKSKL

With `COCCOC(=O)N1C(=O)[C@@]2(c3cc(C#CCC(C(=O)OC)C(=O)OC)ccc31)[C@H](c1ccccc1OCCO)N1[C@H](c3ccccc3)[C@H](c3ccccc3)OC(=O)[C@H]1[C@@H]2C(=O)N1CCc2cc(OC)c(OC)cc2C1`, the composite z-score in experiment [1] is 0.89; in experiment [2], 1.19; in [3], 1.33; in [4], 0.938; in experiment [5], 1.41; in [6], 1.49. Moreover, the composite z-score is 1.47 in the experiment on Lefty1; 0.784 in experiment [8]; -0.184 in experiment [10]; 0.226 in [15]; -0.0774 in [16]; 0.298 in the experiment with Torsin-1A (Homo sapiens) [17]. Also, the figures for the composite z-score (with Torsin-1A (Homo sapiens) [18]; in [19]) were 0.619 and 1.88, respectively. For the same molecule, the z-score in experiment [7] was -0.978; in experiment [9], -0.882 (inactive); in experiment [11] it was -3.42 (inactive); in experiment [12] it was -1.52 (inactive); in [13] it was -1.42 (inactive); in experiment [14], -1.16 (inactive).

In the case of `C=CCOC(=O)[C@H]1[C@@H]2C(=O)O[C@@H](c3ccccc3)[C@@H](c3ccccc3)N2[C@@H](c2ccc(OCCOC(=O)[C@@H]3C[C@@H]4C(=O)N5CCC[C@H]5C(=O)N4[C@@H]3c3ccc(O)cc3)cc2)[C@]12C(=O)Nc1ccccc12`, the composite z-score in [1] came to 1.16; in experiment [2], 1.18; in experiment [3], 0.109; in experiment [4], 0.655; in experiment [5], 1.39; in experiment [6] it was 1.35. Besides, the composite z-score is 1.04 with Lefty1; 0.77 in experiment [8]; 1.06 in [10]; -0.244 in [15]; -0.0963 in [16]; 0.529 with Torsin-1A (Homo sapiens) [17]. Besides, the composite z-score came out at 0.853 with Torsin-1A (Homo sapiens) [18] and 1.23 in experiment [19]. Besides, the z-score in [7] was -1.19; in [9], -0.354 (inactive); in experiment [11], -0.496 (inactive); in [12] it was -0.506 (inactive); in [13] it was 0.0124 (inactive); in experiment [14] it was -0.72 (inactive).

`CCCCC(CC)C(O)C1C=CC2C(=O)N(c3ccccc3)C(=O)C2N1Nc1ccccc1` (stereo not given): the composite z-score in experiment [1] was 0.804; in [2], 1.19; in experiment [3] it was 0.462; in experiment [4], 0.881; in experiment [5] it was 0.858; in [6], -0.411. The composite z-score with Lefty1 is -0.249; in experiment [8] it was 1.15; in [10] it was 0.0653; in [15], 0.948; in experiment [16], 0.103; with Torsin-1A (Homo sapiens) [17] it was -0.311. Moreover, the figures for the composite z-score (with Torsin-1A (Homo sapiens) [18]; in experiment [19]) were 0.178 and -0.751, respectively. Besides, the z-score in [7] is -0.99; in [9] it was -0.15 (inactive); in experiment [11] it was -2.93 (inactive); in experiment [12] it was -0.569 (inactive); in [13], 0.253 (inactive); in experiment [14] it was 0.011 (inactive).

With `[N-]=[N+]=NCc1ccccc1C[C@@]1(C(=O)N2CCOCC2)N=C(c2ccc(OCCCO)cc2)O[C@@H]1c1ccccc1CN=[N+]=[N-]`, the composite z-score in experiment [1] is 3.09; in [2] it was 1.25; in [3] it was 0.829; in experiment [4] it was 0.978; in [5] it was 1.05; in experiment [6] it was 0.684. In addition, the composite z-score with Lefty1 amounted to 0.365; in experiment [8] it was 1.3; in experiment [10] it was 1.44; in experiment [15] it was 1.56; in experiment [16] it was 0.985; with Torsin-1A (Homo sapiens) [17], 0.375. Besides, the composite z-score turned out to be 0.193 with Torsin-1A (Homo sapiens) [18] and 0.704 in [19]. In addition, the z-score is 0.74 in experiment [7]; -0.832 (inactive) in [9]; -3.44 (inactive) in [11]; -1.02 (inactive) in experiment [12]; 1.7 (inactive) in [13]; -0.0755 (inactive) in experiment [14].
